Bioassay records from PubChem.
Most compounds without a hit are left out; they make up all but 8.7% or so of the library.
Pf growth 96h: P. falciparum growth inhibition at 96 hours; P. falciparum luciferase reporter growth, 96 h; hit rate 6.9% among 320,000; AID 504834; Potency, µM (titrated, usually from 28.7 µM), without a hit: top-dose activity change, negative = inhibition, usual class: inhibitors
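P. falciparum expressing integrated firefly luciferase, in erythrocytes at 2% hematocrit, 0.05% parasitemia, incubated with compounds 96 h at 37 C, 5% CO2. Growth inhibition read as loss of luminescence; two-generation exposure targets delayed-death apicoplast inhibitors.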
Vaccinia mCherry: inhibitors of vaccinia virus infection (mCherry reporter signal); Vaccinia virus mCherry reporter infection, fluorescence; Potency, µM (highest dose often 36.5 µM), for the others: at the highest dose activity change, negative = inhibition, most hits filed as inhibitors; hit rate 0.63% among 310,000; AID 720579; calls by dose curve; tested in A549 cells; further: nearly all actives have a fitted effect of over 35% in size
Pf growth 48h: P. falciparum growth inhibition at 48 hours (one generation); P. falciparum luciferase growth in erythrocytes, 48 h; Potency, µM (top dose mostly 28.7 µM), inactives show at the top dose activity change, negative = inhibition, actives largely listed as inhibitors; hit rate 5.9% among 310,000; AID 504832
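Compounds are pin-transferred into medium, infected erythrocytes (2% hematocrit, 0.1% parasitemia final) are added, and plates sit one parasite generation at 37 C in 5% CO2. Detection reagent is then added and luminescence measured.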
Vaccinia Venus: vaccinia inhibition (Venus reporter); Vaccinia virus Venus reporter expression, fluorescence; Potency, µM (highest dose often 36.5 µM), for inactives: at the highest dose activity change, negative = inhibition, actives largely listed as inhibitors; hit rate 0.46% among 330,000; calls by dose curve; tested in A549 cells; further: nearly all actives have a fitted effect of over 30% in size
AMA1 RON2 block: AMA1-RON2 (P. falciparum) interaction inhibition. AlphaScreen AMA1-biotinylated RON2 peptide binding. Potency, µM (series often up to 58.2 µM), inactives show at the top dose activity change, negative = inhibition, hits mostly inhibitors. hit rate 0.2% among 360,000;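 further: 0% = vehicle wells and -100% = peptide control; nearly all actives have a fitted effect of over 45% in size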
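AMA1 (3D7) with his tag at 25 nM final met compounds first, then biotinylated RON2 peptide at 25 nM; detection used donor plus acceptor beads, 10 µg/mL apiece, read by AlphaScreen after 30 min at room temperature.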
Numbers without * were called inactive; i = inactive; ? = inconclusive; . = not tested or not shown; [ ] = another dose, or the depositor's remark. Unless noted, the call rests on the fitted dose curve; in most records, active means well fitted curve in the direction sought with a large enough effect; inconclusive means small, poorly fitted or top-dose-only effect, or another doubt; inactive means no such curve, though single readings can be large; an effect the other way counts as inactive or inconclusive. Unless noted, on the % scale 0 is the no-effect control and ±100 the full control effect; potency means the concentration at half of the fitted maximal effect.

SMILES	Pf growth 96h	Vaccinia mCherry	Pf growth 48h	Vaccinia Venus	AMA1 RON2 block
COc1ccc(-n2cc(CNCCc3cnc[nH]3)c(-c3cccc(F)c3)n2)cc1	?	?	1.65µM*	-27.3%	29.5%
O=C(Cc1ccc(F)cc1)N1CCC(c2nc3c(nnn3Cc3ccc(Cl)cc3)c(=O)[nH]2)CC1	.	-14.7%	.	-8.2%	.
COc1cc(C2c3c(-c4c(C)cc(C)cc4O)n[nH]c3C(=O)N2CCCOC(C)C)cc(OC)c1OC (stereo unspecified)	.	-0.7%	.	-7.4%	.
Cc1cccc(CNC(=O)CS(=O)(=O)c2cccc3nsnc23)c1	.	-2.4%	.	3.0%	.
COc1cc(NC(=O)CSc2nnnn2Cc2ccccc2)cc(OC)c1	-8.3%	.	10.9%	.	0.0%
CN1CCc2c(sc3nc(SCC(=O)NCc4ccco4)n(-c4ccccc4)c(=O)c23)C1	0.928µM*	.	9.28µM*	.	-13.5%
CCN(CC)c1ccc(NC(=O)Cn2nc(C)n3cccc3c2=O)c(C)c1	.	-12.3%	.	-13.1%	.
Fc1cccc(NC(=S)NCc2cccnc2)c1	7.38µM*	-3.9%	-11.2%	0.6%	-3.4%
CCOc1ccc(Nc2c(S(=O)(=O)c3ccccc3)cnc3ccc(CC)cc23)cc1	.	i	.	-12.6%	.
O=C(c1ccc(F)cc1)N1CCN(Cc2ccccc2)CC1	-7.6%	-16.9%	-12.1%	-12.7%	-1.6%
CC(Sc1n[nH]c(N)n1)C(=O)NC1CCCCC1C (stereo unspecified)	1.5%	.	85.5%	.	2.1%
COc1ccc(CCNC(=O)c2cc(-c3ccccc3O)n[nH]2)cc1OC	2.6%[5.75 µM]	.	13.1µM*	.	14.2%
Cc1ccc2c(c1)nnn2C1CCN(CC(=O)N(c2ccccc2)c2ccccc2)CC1	11.7µM*	.	6.57µM*	.	-6.6%
O=C(/C=C/c1ccccc1Cl)c1ccc[nH]1	?	12.6µM*	38.9%	?	-14.4%
CCc1ccc2c(CN3CCN(S(=O)(=O)c4ccc5c(c4)OCCO5)CC3)cc(=O)oc2c1	?	.	9.28µM*	.	-5.7%
Cc1ccc(NC(=O)N(Cc2cccnc2)Cc2ccco2)cc1C	?	.	?	.	-3.0%
COc1ccccc1N1CCN(C(=O)c2ccc3[nH]c4c(c3c2)CCCC4)CC1	11.7µM*	-26.9%	0.0%	?	-27.1%
Cn1c(=O)[nH]c(=O)c2c1nc(CN1CCN(c3cccc(Cl)c3)CC1)n2CCc1ccccc1	0.6%	-25.2%	?	-29.1%	28.6%
CC(=O)Nc1ccc(S(=O)(=O)n2nc(C)cc2C)cc1	0.928µM*	-11.7%	-3.0%	-6.6%	3.9%
CC(=O)N1CCc2cc(S(=O)(=O)NC(Cc3ccccc3)C(=O)O)ccc21 (stereo unspecified)	16.5µM*	.	15.5%	.	-12.6%
CCN(CC)S(=O)(=O)c1ccc(Nc2ccc(-c3ccc4c(c3)OCCO4)nn2)cc1	?	-18.9%	-1.0%	-11.8%	-5.9%
CC(C)Oc1cccc(C(=O)C2CCCN(C(=O)c3cncs3)C2)c1 (stereo unspecified)	?	.	3.0%	.	9.3%
Cc1ccc(C)c(-c2nnc(NC(=O)c3ccc([N+](=O)[O-])o3)o2)c1	9.28µM*	?	9.28µM*	?	27.6%
CCN(CC)C1=CC(=[N+]2CCCC2)CC(C)(C)C1	0.37µM*	-26.9%	1.31µM*	-13.8%	-4.4%
CCc1cc(=O)oc2cc(C)cc(OC(C)C(=O)NCCCn3ccnc3)c12 (stereo unspecified)	?	-8.4%	10.4µM*	-10.7%	-1.9%
SMILES	Pf growth 96h	Vaccinia mCherry	Pf growth 48h	Vaccinia Venus	AMA1 RON2 block
O=C(CN1CCCC1)Nc1nc(-c2ccc3c(c2)CCN3C(=O)c2ccccc2F)cs1	?	?	14.7µM*	-10.2%	13.8%
Cc1cnc(SCC2CCCO2)nc1C1CCCN(Cc2nc(-c3ccccc3)cs2)C1 (stereo unspecified)	.	-12.1%	.	-8.1%	.
Cc1nn2cc(-c3ccccc3)nc2[nH]c1=O	0.657µM*	-15.6%[1.46 µM]	?	-2.2%	13.0%
Cc1ccccc1C(=O)N1Cc2cnnn2-c2ccccc2C1C#N (stereo unspecified)	.	-4.5%	.	-3.8%	-0.1%
CN(Cc1cccc(C(F)(F)F)c1)Cc1nc(-c2cnccn2)no1	7.38µM*	i	18.8%	-20.7%	13.8%
Cc1ccc(S(=O)(=O)N[C@@H](CCCCN)C(=O)CCl)cc1	12µM*	-14.7%	?	1.8%	-18.7%
CCOC(=O)Cn1c(=O)cc(-c2ccccc2)c2c(C)nn(C)c21	.	-6.2%	.	2.1%	.
Cc1cccc(C)c1NC(=O)Cn1nnc(C(=O)Nc2ccc(F)cc2F)c1N	36.1%	.	39.4%	.	5.4%
O=C(NCCCN1CCCC1=O)Nc1ccc(Br)cc1Cl	10.4µM*	.	36.4%	.	-0.2%
Cc1cc(C)n(-c2cccc(C(=O)NCC3Cc4cccc(-c5cccnc5)c4O3)c2)n1 (stereo unspecified)	.	i	.	-24.1%	.
CN1/C(=C/c2cccc[n+]2C)Sc2ccccc21	2.5%	.	1.17µM*	.	-9.0%
COc1ccccc1NC(=O)c1c(Nc2ccccc2C)sc(C(=O)Nc2cccc(Cl)c2)c1N	10.4µM*	-25.4%	?	?	4.2%
FC(F)(F)c1nnc(-c2ccccc2)nc1Sc1ccc(Cl)cc1	-0.8%	.	?	.	0.2%
CC(C)OCCCNC(=O)CCCn1c(SCC(=O)c2ccc(Br)cc2)nc2c(sc3ccccc32)c1=O	.	-6.0%	.	-0.6%	.
CC1(C(=O)N2CCC(CC3CC(c4ccc(Cl)cc4)=NO3)(C(=O)NCC3CCCCC3)CC2)CC1 (stereo unspecified)	1.47µM*	i	?	?	-1.7%
COc1cccc(CC(=O)NCC2Cc3cc(Cl)cc(-c4ncccn4)c3O2)c1 (stereo unspecified)	.	-6.3%	.	-23.4%	.
Cc1ccc2c(C)c(C(=O)N(Cc3ccc(N(C)C)cc3)C3CCS(=O)(=O)C3)oc2c1 (stereo unspecified)	?	-25.7%	?	-21.0%	17.8µM*
CCCCc1ccc(-n2nc3ccc(NC(=O)c4cc5ccccc5o4)cc3n2)cc1	.	-21.6%	.	-6.7%	.
O=[N+]([O-])c1ccc(/C=C/c2ccnc3ccccc23)cc1	.	21.9%	.	18.5%	.
COc1cc2c(cc1OC)C13CCN4CC5CCOC6CC(=O)N2C1C6C5CC43 (stereo unspecified)	.	-15.0%	.	-21.1%	-4.1%
COc1cc(CN2CCCC(C(=O)c3ccccc3SC)C2)cc(OC)c1 (stereo unspecified)	11.7µM*	.	0.0%	.	-16.8%
COc1cc(-c2nc(-c3cccc(C)c3)no2)cc(OC)c1OC	.	-8.1%	-16.9%	-7.7%	12.7%
O=[N+]([O-])c1ccc(O)c2ncccc12	9.53µM*	10µM*	13.5µM*	?	-56.7%
Cc1cc(NC(=O)CSc2nc(-c3cccs3)cc(C(F)(F)F)n2)no1	1.85µM*	-14.0%	?	-29.8%	2.0%
